A number with no mark means an inactive call. Inconclusive results are not listed. Activity calls are given as the source filed them. Unless noted, the call rests on the fitted dose curve.

The nature of assay [1]: Nuclear factor erythroid 2-related factor 2/antioxidant responsive element (Nrf2/ARE) small molecule agonists: qHTS cell viability counter screen in human keratinocytes (AID 1919968; active means well fitted curve in the direction sought with a large enough effect in the repeat runs; an effect the other way counts as inactive or inconclusive; further: nearly all actives have a fitted effect of over 55% in size). In outline:
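Cells of the KeratinoSens line were plated at 1,500 per well and left for 5 h before compound transfer from DMSO stocks. After a 23 h incubation (37 C, 5% CO2), CellTiter-Fluor was added. Signal was taken as fluorescence intensity 1 h later.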
(In general: Quantitative high-throughput screening tests each substance at several concentrations.)

The nature of assay [2]: Nuclear factor erythroid 2-related factor 2/antioxidant responsive element (Nrf2/ARE) small molecule agonists: luciferase reporter gene qHTS assay in human keratinocytes (AID 1919969). Further: nearly all actives have a fitted effect of over 35% in size. Further: potency means the concentration at half of the fitted maximal effect.
In assay [3] the target is Gonadotropin-releasing hormone receptor (Homo sapiens) (UniProt P30968). As to the kind of experiment: Human gonadotropin-releasing hormone receptor (GnRHR) small molecule agonists, calcium flux assay in GnRHR-HEK293 cells (AID 1920063). Further: nearly all actives have a fitted effect of over 35% in size. The gist of the method:
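Compounds dissolved in DMSO are pin-transferred onto dye-loaded GnRHR-HEK293 cells, which were seeded 18 h before at 37 C/5% CO2. Calcium signal is read as fluorescence intensity at 1 s intervals for 3 min.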
(Calcium flux is commonly read through the fluorescence of an indicator in the cells.)

Assay [4] deals with KiSS-1 receptor (Homo sapiens) (UniProt Q969F8). In words: Human kisspeptin (KISS1R) small molecule agonists, calcium flux assay in KISS1R-HEK293 cells (AID 1920064; active means well fitted curve in the direction sought with a large enough effect in the repeat runs; an effect the other way counts as inactive or inconclusive). The gist of the method:
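Cell line: HEK293, stable human KISS1R. Dye loading 1 h at 37 C after 18 h culture. Read: kinetic fluorescence, 480/540 nm, 3 min at 1 s intervals.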

Assay [5] in a line: G protein-coupled receptor (GPCR) small molecule agonists, calcium flux assay: HEK293 wild type cell line counter screen (AID 1920065). The gist of the method:
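Tox21 10K compounds, 15 concentrations each in triplicate, pin-transferred in DMSO onto dye-loaded cells; kinetic read at 480/540 nm for 3 min, 1 s intervals.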

Assay [6] is described as follows: p53 small molecule agonists, cell-based qHTS assay with human liver microsomes: qHTS cell viability counter screen (AID 1963579). Further: nearly all actives have a fitted effect of over 45% in size. Further: potency means the concentration at half of the fitted maximal effect. The gist of the method: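 Metabolically activated exposure: compounds, human liver microsomes and NADPH (0.5 mg/mL final apiece) were added to p53RE-bla cells seeded 5 h earlier, left 16 h at 37 C, and then assessed for viability by CellTiter-Glo luminescence.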

A short description of assay [7]: p53 small molecule agonists, cell-based qHTS assay with rat liver microsomes: qHTS cell viability counter screen (AID 1963580). Further: nearly all actives have a fitted effect of over 45% in size. In outline: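 Rat liver microsome (0.5 mg/mL final) and NADPH (0.5 mg/mL final) co-incubation with compounds for 16 h at 37 C on HCT-116 p53RE-bla cells; cytotoxicity taken from intracellular ATP luminescence.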
A short description of assay [8]: p53 small molecule agonists, cell-based qHTS assay: qHTS cell viability counter screen (AID 1963581). Further: nearly all actives have a fitted effect of over 45% in size. In outline:
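ATP content measured by luminescence in HCT-116 p53RE-bla cells treated 16 h at 37 C, same wells as the reporter screen.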

The target in assay [9] is 5-hydroxytryptamine receptor 2A (Homo sapiens) (UniProt P28223). In words: 5-hydroxytryptamine receptor 2A (HTR2A) small molecule antagonists, cell-based qHTS assay (AID 1963586). Further: nearly all actives have a fitted effect of over 45% in size. The gist of the method:
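CHO cells stably expressing human HTR2A were plated for 18 h at 37 C, then loaded with calcium dye for 1 h. Compounds were preincubated 5 min at room temperature before DOI (4 nM solution) was added. Kinetic fluorescence was read for 3 min.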

Assay [10] shares this target. As to the kind of experiment: 5-hydroxytryptamine receptor 2A (HTR2A) small molecule agonists, cell-based qHTS assay (AID 1963587). Further: nearly all actives have a fitted effect of over 30% in size. The gist of the method:
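Kinetic calcium-flux fluorescence (2 min, 1 sec intervals) after compound addition in agonist mode. HTR2A-CHO cells were cultured 18 h, then dye-loaded 1 h at 37 C.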

Assay [11] can be described thus: cAMP Responsive Elements (CRE) small molecule agonists, cell-based qHTS assay (AID 1963590). In outline:
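HEK 293T cells stably bearing CRE-bla were plated at 2,000 cells per well and rested 18 h. Compounds, positive controls or DMSO were added for 3 h at 37 C. LiveBLAzer B/G substrate was then loaded for 2 h at room temperature.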

A short description of assay [12]: cAMP Responsive Elements (CRE) small molecule antagonists, cell-based qHTS assay (AID 1963591; active means well fitted inhibition curve with a large enough effect in the signal ratio in the repeat runs, not every such curve was filed as active; the % refers to the signal ratio). The gist of the method: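 First, CRE-bla HEK293T cells settled 18 h at 37 C. Next, compound and 0.25 uM final NKH477 were applied for 3 h. Last, LiveBLAzer B/G substrate was loaded for 2 h at room temperature.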
Assay [13] addresses Beta-2 adrenergic receptor (Homo sapiens) (UniProt P07550). In words: Adrenergic beta2 receptor (ADRB2) small molecule antagonists, cell-based qHTS assay (AID 1963592). Further: series mostly up to about 92 µM; nearly all actives have a fitted effect of over 50% in size. The gist of the method: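 Assay format: CHO-ADRB2 cells, 18-20hr seeding at 37C/5% CO2, then compound plus 1nM isoproterenol agonist mix for 0.5hr RT. Homogeneous time-resolved fluorescence cAMP detection after 1hr, expressed as 665/615 nm ratio.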

Assay [14] concerns the target D(2) dopamine receptor (Homo sapiens) (UniProt P14416). In words: Dopamine D2 receptor (DRD2) small molecule agonists, cell-based qHTS assay (AID 1963594). Further: nearly all actives have a fitted effect of over 35% in size. The gist of the method:
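cAMP accumulation in DRD2-HEK293 cells measured by HTRF after 1 h detection; compounds added 10 min before NKH477 (200nM […]) forskolin-analogue stimulation, 30 min at room temperature, with Ro20-1724 present at 0.1 mM final.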

Assay [15] shares this target. In words: Dopamine D2 receptor (DRD2) small molecule antagonists, cell-based qHTS assay (AID 1963595; active means well fitted inhibition curve with a large enough effect in the signal ratio in the repeat runs, with a control signal flat; the % refers to the signal ratio). In outline:
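Antagonist mode in DRD2-HEK293 cells: after compound addition with 0.1 mM Ro20-1724, cells received quinpirole (12 nM) and NKH477 (200 nM) for 30 min at room temperature; HTRF cAMP read after 1 h detection.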

Assay [16] deals with Muscarinic acetylcholine receptor M1 (Homo sapiens) (UniProt P11229). As to the kind of experiment: Cholinergic receptor muscarinic 1 (CHRM1) small molecule agonists, cell-based qHTS assay (AID 1963589). Further: nearly all actives have a fitted effect of over 35% in size. The gist of the method:
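Homogeneous fluorescence calcium flux, agonist mode. Human M1-expressing CHO cells; compound dosed at 15 concentrations, three independent runs; signal sampled every 1 sec.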

Assay [17] has the same target. In words: Cholinergic receptor muscarinic 1 (CHRM1) small molecule antagonists, cell-based qHTS assay (AID 1963588). Further: nearly all actives have a fitted effect of over 40% in size. In outline:
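Compounds were tested at 15 concentrations in three independent runs. Dye-loaded CHRM1-CHO cells were exposed 5 min at room temperature before stimulation by acetylcholine added at 50nM. Intracellular calcium was read kinetically on FDSS for 3 min.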

Assay [18] concerns the target Beta-2 adrenergic receptor (Homo sapiens) (UniProt P07550). As to the kind of experiment: Adrenergic beta2 receptor (ADRB2) small molecule agonists, cell-based qHTS assay (AID 1963593).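 Further: CHO cells stably overexpressing human ADRB2.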 The gist of the method: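 CHO cells stably over-expressing ADRB2 were plated overnight at 37C, then dosed with compounds plus a stimulation mix containing 100uM IBMX and 25uM Ro-20-1724 for 0.5hr at room temperature. cAMP was measured by HTRF competition, 1hr.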

Sequence of Beta-2 adrenergic receptor (Homo sapiens) (P07550 whole entry, looked up): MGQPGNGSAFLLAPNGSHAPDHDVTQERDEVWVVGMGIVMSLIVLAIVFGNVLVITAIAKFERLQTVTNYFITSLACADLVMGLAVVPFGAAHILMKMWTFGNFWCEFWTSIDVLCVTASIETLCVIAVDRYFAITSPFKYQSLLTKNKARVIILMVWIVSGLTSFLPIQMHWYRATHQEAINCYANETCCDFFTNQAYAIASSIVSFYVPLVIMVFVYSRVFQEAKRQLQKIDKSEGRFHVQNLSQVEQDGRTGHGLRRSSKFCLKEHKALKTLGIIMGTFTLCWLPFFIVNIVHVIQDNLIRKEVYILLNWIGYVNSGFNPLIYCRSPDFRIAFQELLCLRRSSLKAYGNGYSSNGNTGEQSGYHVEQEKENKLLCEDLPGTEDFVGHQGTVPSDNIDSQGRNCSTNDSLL
Sequence of Gonadotropin-releasing hormone receptor (Homo sapiens) (P30968 whole entry, looked up): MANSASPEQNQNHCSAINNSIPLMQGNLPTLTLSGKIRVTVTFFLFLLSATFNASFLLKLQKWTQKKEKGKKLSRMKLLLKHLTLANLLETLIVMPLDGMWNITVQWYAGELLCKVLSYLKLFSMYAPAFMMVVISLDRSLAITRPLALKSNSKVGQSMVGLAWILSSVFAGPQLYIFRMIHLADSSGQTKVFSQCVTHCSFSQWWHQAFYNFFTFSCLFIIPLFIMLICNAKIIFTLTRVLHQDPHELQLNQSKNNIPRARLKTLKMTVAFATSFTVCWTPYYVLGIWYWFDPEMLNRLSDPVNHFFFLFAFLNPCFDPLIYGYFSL
Sequence of D(2) dopamine receptor (Homo sapiens) (P14416 whole entry, looked up): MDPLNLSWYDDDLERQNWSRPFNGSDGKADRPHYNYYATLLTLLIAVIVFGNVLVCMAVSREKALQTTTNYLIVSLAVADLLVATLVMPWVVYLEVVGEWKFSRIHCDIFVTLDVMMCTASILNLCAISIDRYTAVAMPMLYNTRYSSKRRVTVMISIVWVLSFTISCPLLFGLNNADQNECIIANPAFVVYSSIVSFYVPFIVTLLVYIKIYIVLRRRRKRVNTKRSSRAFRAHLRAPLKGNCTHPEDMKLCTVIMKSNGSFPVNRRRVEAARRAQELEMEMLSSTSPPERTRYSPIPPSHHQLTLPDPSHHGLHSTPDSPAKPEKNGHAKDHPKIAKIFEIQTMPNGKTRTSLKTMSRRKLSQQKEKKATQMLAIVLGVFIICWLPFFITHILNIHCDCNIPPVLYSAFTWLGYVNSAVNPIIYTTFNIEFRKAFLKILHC
Sequence of Muscarinic acetylcholine receptor M1 (Homo sapiens) (P11229 whole entry, looked up): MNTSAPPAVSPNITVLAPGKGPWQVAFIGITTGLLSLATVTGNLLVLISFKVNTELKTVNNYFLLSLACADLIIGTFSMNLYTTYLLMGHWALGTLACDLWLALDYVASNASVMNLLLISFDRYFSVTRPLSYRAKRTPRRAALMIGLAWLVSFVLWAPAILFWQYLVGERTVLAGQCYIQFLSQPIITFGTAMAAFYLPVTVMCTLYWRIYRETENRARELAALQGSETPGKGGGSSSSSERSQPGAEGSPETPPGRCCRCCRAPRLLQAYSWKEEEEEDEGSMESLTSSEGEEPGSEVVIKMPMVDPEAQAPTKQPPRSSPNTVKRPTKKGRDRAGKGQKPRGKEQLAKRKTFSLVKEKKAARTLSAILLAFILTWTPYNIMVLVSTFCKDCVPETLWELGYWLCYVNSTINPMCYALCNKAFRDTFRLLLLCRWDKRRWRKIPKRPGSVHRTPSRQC
Sequence of 5-hydroxytryptamine receptor 2A (Homo sapiens) (P28223 whole entry, looked up): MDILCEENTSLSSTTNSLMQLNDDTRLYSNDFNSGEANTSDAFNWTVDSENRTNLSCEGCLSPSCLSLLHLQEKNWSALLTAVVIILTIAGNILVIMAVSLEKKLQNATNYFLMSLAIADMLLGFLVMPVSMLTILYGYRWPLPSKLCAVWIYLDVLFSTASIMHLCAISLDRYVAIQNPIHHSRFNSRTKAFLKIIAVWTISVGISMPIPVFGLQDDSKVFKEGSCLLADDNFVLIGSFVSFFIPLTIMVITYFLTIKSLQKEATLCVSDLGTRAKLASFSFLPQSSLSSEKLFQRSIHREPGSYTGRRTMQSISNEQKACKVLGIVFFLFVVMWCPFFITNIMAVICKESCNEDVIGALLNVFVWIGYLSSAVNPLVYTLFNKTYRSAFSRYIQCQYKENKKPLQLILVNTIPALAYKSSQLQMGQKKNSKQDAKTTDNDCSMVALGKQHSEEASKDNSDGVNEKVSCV
Sequence of KiSS-1 receptor (Homo sapiens) (Q969F8 whole entry, looked up): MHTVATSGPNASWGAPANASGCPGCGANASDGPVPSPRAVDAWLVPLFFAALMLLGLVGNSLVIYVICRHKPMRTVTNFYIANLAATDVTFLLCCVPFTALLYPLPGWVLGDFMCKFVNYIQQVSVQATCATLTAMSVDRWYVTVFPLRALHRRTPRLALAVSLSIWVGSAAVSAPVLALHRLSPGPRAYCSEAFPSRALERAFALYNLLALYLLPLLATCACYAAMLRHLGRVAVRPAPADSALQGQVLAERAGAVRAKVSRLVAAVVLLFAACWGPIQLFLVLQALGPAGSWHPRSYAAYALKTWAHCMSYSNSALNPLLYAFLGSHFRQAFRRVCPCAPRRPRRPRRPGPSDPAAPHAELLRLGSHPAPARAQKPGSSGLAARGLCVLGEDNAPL

On to `CCSCC`, for which the Potency entry in [1], in assay [3], in assay [4], in assay [5], in assay [7] and in assay [8] was “inactive” in each case. The Potency entry in assay [9], in assay [10], in assay [11], in assay [12], in assay [13] and in assay [14] was “inactive” throughout. Besides, the Potency entry in assay [15] is “inactive”. Besides, the figures for the Potency in assay [2] and in assay [6] were 72.5 µM (active) and 19.3 µM (active), respectively.
Turning to `CN(C)CCOC(=O)C(c1ccccc1)C1(O)CCCC1` (stereo unspecified), the Potency result in assay [1], in [2], in assay [3], in assay [4], in [5] and in [6] was “inactive” throughout. For the same molecule, the Potency entry in [7], in assay [8], in [9], in assay [10], in [16] and in assay [11] was “inactive” each time. Also, the Potency entry in assay [12], in [14] and in assay [15] was “inactive” each time.
`O=Cc1cc(O)ccc1Br`: the Potency entry in assay [1], in [3], in assay [4], in [5], in assay [6] and in [7] was “inactive” each time. Also, the Potency entry in assay [8], in [9], in assay [17], in assay [16], in assay [11] and in [12] was “inactive” each time. Moreover, the Potency entry in [13], in [18], in [14] and in assay [15] was “inactive” in each case. Moreover, the Potency in assay [2] is 49.2 µM (active).
For `CC(=O)CCC1=C(C)CCCC1(C)C`, the Potency result in assay [1], in assay [2], in assay [3], in assay [4], in [5] and in [6] was “inactive” throughout. The Potency result in [7], in [8], in assay [9], in assay [17], in [16] and in [11] was “inactive” each time. Further, the Potency result in assay [12], in [13], in assay [14] and in assay [15] was “inactive” throughout.
With `C[C@H]1c2cccc(O)c2C(O)=C2C(=O)[C@]3(O)C(O)=C(C(N)=O)C(=O)[C@@H](N(C)C)[C@@H]3[C@@H](O)[C@@H]21`, the Potency result in assay [1], in assay [2], in assay [3], in assay [4], in assay [5] and in assay [6] was “inactive” throughout. The Potency entry in [7], in assay [8], in assay [9], in assay [17], in [16] and in assay [13] was “inactive” each time. Also, the Potency entry in assay [18], in assay [14] and in assay [15] was “inactive” each time.
`CCC(C)C(C)=O` (stereo unspecified): the Potency result in [1], in assay [2], in assay [3], in assay [4], in assay [5] and in [6] was “inactive” in each case. In addition, the Potency entry in [7], in [8], in assay [9], in [17], in [16] and in assay [11] was “inactive” throughout. The Potency result in assay [12], in assay [13], in [18], in assay [14] and in assay [15] was “inactive” each time.
Take `CC1CCN(CCCC(=O)c2ccc(F)cc2)CC1`: the Potency result in assay [1], in [2], in assay [3], in assay [4], in assay [5] and in assay [6] was “inactive” each time. For the same molecule, the Potency entry in assay [7], in assay [8], in assay [10], in [17], in [16] and in assay [11] was “inactive” throughout. For the same molecule, the Potency result in assay [12], in [13], in assay [18] and in assay [14] was “inactive” each time.
On to `CC(C)(N)C#N`, for which the Potency result in assay [1], in assay [2], in assay [3], in assay [4], in assay [5] and in [6] was “inactive” throughout. The Potency entry in [7], in [8], in [9], in assay [17], in assay [11] and in assay [12] was “inactive” in each case. The Potency result in [13], in [14] and in assay [15] was “inactive” throughout.

These data come from PubChem BioAssay (Tox21).
